These results are taken from PubChem BioAssay (EPA / NIEHS).

Activity calls are given as the source filed them. The calls were made as follows: active = hit-call score of the fitted dose curve at least 0.9, where 1 is the maximum; inactive = score below 0.9.

The target in the first experiment is CCAAT/enhancer-binding protein beta (Homo sapiens) (UniProt P17676). As to the kind of experiment: ATG_C_EBP_CIS: Attagene CIS-FACTORIAL HepG2 Assay for human CCAAT/Enhancer Binding Protein (C/EBP) beta (AID 2282927). Particulars: HepG2 Attagene cis-factorial transcription factor reporter; actives raise or lower the signal. The procedure, abridged: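 Endogenous transcription factor activity in human liver HepG2 cells is inferred from induction of a CEBPB-linked reporter mRNA. Exposure lasts 24 h; activity is fitted in both directions relative to DMSO.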
CCAAT/enhancer-binding protein beta (Homo sapiens), sequence (P17676 whole entry, looked up): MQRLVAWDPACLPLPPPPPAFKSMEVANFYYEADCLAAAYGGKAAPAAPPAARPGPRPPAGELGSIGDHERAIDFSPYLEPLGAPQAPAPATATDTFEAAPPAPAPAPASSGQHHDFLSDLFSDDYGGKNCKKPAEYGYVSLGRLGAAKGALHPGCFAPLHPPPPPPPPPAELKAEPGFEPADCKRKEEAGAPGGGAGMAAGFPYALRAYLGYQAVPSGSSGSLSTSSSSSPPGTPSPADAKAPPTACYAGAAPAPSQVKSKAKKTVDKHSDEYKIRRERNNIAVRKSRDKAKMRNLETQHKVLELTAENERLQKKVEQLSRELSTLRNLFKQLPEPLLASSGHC
In the case of `NNCCO`, the result was inactive.

In the case of `ClCCN1CCOCC1`, the result was inactive.

In the case of `C[C@@H]1O[C@@H](O[C@H]2C[C@@H](O)[C@]3(CO)[C@H]4[C@H](O)C[C@]5(C)[C@@H](C6=CC(=O)OC6)CC[C@]5(O)[C@@H]4CC[C@]3(O)C2)[C@H](O)[C@H](O)[C@H]1O`, the AC50 is 71.6 nM (active).

In the case of `CCOP(=O)(OCC)OC(=CCl)c1ccc(Cl)cc1Cl`, the outcome was inactive.

As for `O=C(CCl)Nc1ccccc1`, the outcome was inactive.

`O=[N+]([O-])c1cccc2ccccc12`: the outcome was inactive.

Turning to `O=C1C[C@@H]2OCC=C3CN4CC[C@]56c7ccccc7N1[C@H]5[C@H]2[C@H]3C[C@H]46`, the result was inactive.

Regarding `CCOP(=S)(OCC)OP(=S)(OCC)OCC`, the outcome was inactive.

With `CC(C)(c1ccc(O)c(-c2ccccc2)c1)c1ccc(O)c(-c2ccccc2)c1`, the result was inactive.

Regarding `CC1(C)[C@H](C(=O)O[C@H](C#N)c2cccc(Oc3ccccc3)c2)[C@@H]1/C=C(\Cl)C(F)(F)F`, the outcome was inactive.

As to `CC(C)(c1ccccc1)c1cc(-n2nc3ccccc3n2)c(O)c(C(C)(C)c2ccccc2)c1`, the outcome was inactive.

As to `FC(F)OCC(F)(F)C(F)(F)F`, the outcome was inactive.

Take `CCN(N=O)C(N)=O`: the result was inactive.

On to `Oc1ccc(Cc2ccc(O)cc2)cc1`, for which the outcome was inactive.

On to `CCOc1ccc(N)cc1`, for which the result was inactive.

Turning to `CCCCOP(=O)(CCCC)OCCCC`, the result was inactive.

As to `O=C(CBr)c1ccc(O)cc1`, the outcome was inactive.

For the molecule `ClCc1ccccc1CCl`, the outcome was inactive.

Consider `N#CCCC(Br)(C#N)CBr` (stereo not drawn), for which the outcome was inactive.

As to `c1cc[c]([Sb]([c]2ccccc2)[c]2ccccc2)cc1`, the outcome was inactive.

As to `O=[N+]([O-])c1cc([As](=O)(O)O)ccc1O`, the outcome was inactive.

Consider `CC(C=O)Cc1ccc2c(c1)OCO2` (stereo not drawn), for which the result was inactive.

On to `CCCCOC(C)=O`, for which the outcome was inactive.

`O=S(=O)(C(Cl)(Cl)Cl)C(Cl)(Cl)Cl`: the outcome was inactive.

As to `OC[C@@H](O)[C@H]1O[C@@H]2O[C@H](C(Cl)(Cl)Cl)O[C@@H]2[C@H]1O`, the result was inactive.

For the molecule `C=CC(Cl)CCl` (stereo not drawn), the outcome was inactive.

For the molecule `CC(C)(C1CCC(O)CC1)C1CCC(O)CC1` (stereo not drawn), the outcome was inactive.

On to `CCNc1nc(NCC)nc(SC)n1`, for which the outcome was inactive.

For `O=c1[nH]c(=O)n(Cl)c(=O)n1Cl`, the outcome was inactive.

Regarding `C=CCOC(N)=O`, the result was inactive.

Take `N#CS`: the outcome was inactive.

Regarding `CCCCC(CC)C(=O)Cl` (stereo not drawn), the result was inactive.

Regarding `O=S1(=O)OC(c2cc(Br)c(O)c(Br)c2)(c2cc(Br)c(O)c(Br)c2)c2ccccc21`, the result was inactive.

With `O=C=Nc1ccc(Cl)cc1`, the result was inactive.

For `CC(C)(C)c1cc([N+](=O)[O-])cc(C(C)(C)C)c1O`, the result was inactive.

For the molecule `Cc1cc(Cl)ccc1OC(C)C(=O)O` (stereo not drawn), the result was inactive.

In the case of `C[N+](C)(C)Cc1ccccc1`, the outcome was inactive.

On to `CCOP(=S)(OCC)Oc1ccc(Cl)cc1Cl`, for which the outcome was inactive.

As for `Fc1cccc(Cl)c1CCl`, the result was inactive.

System in another experiment: not listed separately
As to the kind of experiment: ATG_CMV_CIS: Attagene CIS-FACTORIAL HepG2 Assay for human CMV (Internal Marker) (AID 2282928).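 Also: endpoint acts as a background internal control marker rather than a target.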 Particulars: HepG2 CMV promoter reporter, transcription factor profiling; actives raise or lower the signal. The procedure, abridged:
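Endogenous transcription factor activity read in HepG2 via transfected cis-promoter reporter units. After 24 h dosing, reporter mRNA measured by RT-PCR/capillary electrophoresis; gain or loss of signal fit relative to DMSO.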
With `NNCCO`, the outcome was inactive.

With `ClCCN1CCOCC1`, the call was inactive.

For the molecule `C[C@@H]1O[C@@H](O[C@H]2C[C@@H](O)[C@]3(CO)[C@H]4[C@H](O)C[C@]5(C)[C@@H](C6=CC(=O)OC6)CC[C@]5(O)[C@@H]4CC[C@]3(O)C2)[C@H](O)[C@H](O)[C@H]1O`, the molecule was called inactive.

Turning to `CCOP(=O)(OCC)OC(=CCl)c1ccc(Cl)cc1Cl`, the outcome was inactive.

On to `O=C(CCl)Nc1ccccc1`, for which the molecule was called inactive.

As for `O=[N+]([O-])c1cccc2ccccc12`, the outcome was inactive.

Take `O=C1C[C@@H]2OCC=C3CN4CC[C@]56c7ccccc7N1[C@H]5[C@H]2[C@H]3C[C@H]46`: the molecule was classed as inactive.

In the case of `CCOP(=S)(OCC)OP(=S)(OCC)OCC`, the call was inactive.

On to `CC(C)(c1ccc(O)c(-c2ccccc2)c1)c1ccc(O)c(-c2ccccc2)c1`, for which the molecule was called inactive.

Consider `CC1(C)[C@H](C(=O)O[C@H](C#N)c2cccc(Oc3ccccc3)c2)[C@@H]1/C=C(\Cl)C(F)(F)F`, for which the outcome was inactive.

Consider `CC(C)(c1ccccc1)c1cc(-n2nc3ccccc3n2)c(O)c(C(C)(C)c2ccccc2)c1`, for which the result was inactive.

Turning to `FC(F)OCC(F)(F)C(F)(F)F`, the call was inactive.

In the case of `CCN(N=O)C(N)=O`, the outcome was inactive.

For `Oc1ccc(Cc2ccc(O)cc2)cc1`, the AC50 is 77.1 µM (active).

Turning to `CCOc1ccc(N)cc1`, the outcome was inactive.

In the case of `CCCCOP(=O)(CCCC)OCCCC`, the outcome was inactive.

Take `O=C(CBr)c1ccc(O)cc1`: the outcome was inactive.

For `ClCc1ccccc1CCl`, the concentration at half-maximal activity (AC50) was 56 µM (active).

Consider `N#CCCC(Br)(C#N)CBr` (stereo not drawn), for which the half-maximal activity concentration (AC50) is 62.1 µM (active).

`c1cc[c]([Sb]([c]2ccccc2)[c]2ccccc2)cc1`: the AC50 was 64.8 µM (active).

Take `O=[N+]([O-])c1cc([As](=O)(O)O)ccc1O`: the outcome was inactive.

`CC(C=O)Cc1ccc2c(c1)OCO2` (stereo not drawn): the molecule was called inactive.

Take `CCCCOC(C)=O`: the outcome was inactive.

Turning to `O=S(=O)(C(Cl)(Cl)Cl)C(Cl)(Cl)Cl`, the molecule was called inactive.

For `OC[C@@H](O)[C@H]1O[C@@H]2O[C@H](C(Cl)(Cl)Cl)O[C@@H]2[C@H]1O`, the call was inactive.

In the case of `C=CC(Cl)CCl` (stereo not drawn), the molecule was called inactive.

For `CC(C)(C1CCC(O)CC1)C1CCC(O)CC1` (stereo not drawn), the molecule was classed as inactive.

On to `CCNc1nc(NCC)nc(SC)n1`, for which the outcome was inactive.

On to `O=c1[nH]c(=O)n(Cl)c(=O)n1Cl`, for which the result was inactive.

Regarding `C=CCOC(N)=O`, the molecule was called inactive.

For the molecule `N#CS`, the call was inactive.

Take `CCCCC(CC)C(=O)Cl` (stereo not drawn): the result was inactive.

Turning to `O=S1(=O)OC(c2cc(Br)c(O)c(Br)c2)(c2cc(Br)c(O)c(Br)c2)c2ccccc21`, the call was inactive.

Consider `O=C=Nc1ccc(Cl)cc1`, for which the molecule was classed as inactive.

Take `CC(C)(C)c1cc([N+](=O)[O-])cc(C(C)(C)C)c1O`: the AC50 is 1.77 µM (active).

For `Cc1cc(Cl)ccc1OC(C)C(=O)O` (stereo not drawn), the call was inactive.

On to `C[N+](C)(C)Cc1ccccc1`, for which the outcome was inactive.

Take `CCOP(=S)(OCC)Oc1ccc(Cl)cc1Cl`: the concentration at half-maximal activity (AC50) was 63 µM (active).

For the molecule `Fc1cccc(Cl)c1CCl`, the result was inactive.
